About 17,000 (4.4%) of roughly 390,000 compounds were called active. A call without a number means that no potency is given here. Not shown: some 8% with an inconclusive outcome. Many of the other results were omitted from the sample, so actives are more common in it than they were. Values without a mark were called inactive. Calls come from the whole dose curve; as a rule, active = well fitted inhibition curve with a large enough effect; inconclusive = small, poorly fitted or top-dose-only effect; inactive = no such curve, though single readings can be large or run the other way.
Each compound was assayed against Lysine-specific demethylase 4A (Homo sapiens) (UniProt O75164) (assay: qHTS Assay for Inhibitors of JMJD2A-Tudor Domain). Settings: AlphaScreen JMJD2A-Tudor / H3K4me3 peptide binding; series mostly up to 114 µM.
Chain of Lysine-specific demethylase 4A (Homo sapiens) (O75164 whole entry, looked up, the tested form may be a part): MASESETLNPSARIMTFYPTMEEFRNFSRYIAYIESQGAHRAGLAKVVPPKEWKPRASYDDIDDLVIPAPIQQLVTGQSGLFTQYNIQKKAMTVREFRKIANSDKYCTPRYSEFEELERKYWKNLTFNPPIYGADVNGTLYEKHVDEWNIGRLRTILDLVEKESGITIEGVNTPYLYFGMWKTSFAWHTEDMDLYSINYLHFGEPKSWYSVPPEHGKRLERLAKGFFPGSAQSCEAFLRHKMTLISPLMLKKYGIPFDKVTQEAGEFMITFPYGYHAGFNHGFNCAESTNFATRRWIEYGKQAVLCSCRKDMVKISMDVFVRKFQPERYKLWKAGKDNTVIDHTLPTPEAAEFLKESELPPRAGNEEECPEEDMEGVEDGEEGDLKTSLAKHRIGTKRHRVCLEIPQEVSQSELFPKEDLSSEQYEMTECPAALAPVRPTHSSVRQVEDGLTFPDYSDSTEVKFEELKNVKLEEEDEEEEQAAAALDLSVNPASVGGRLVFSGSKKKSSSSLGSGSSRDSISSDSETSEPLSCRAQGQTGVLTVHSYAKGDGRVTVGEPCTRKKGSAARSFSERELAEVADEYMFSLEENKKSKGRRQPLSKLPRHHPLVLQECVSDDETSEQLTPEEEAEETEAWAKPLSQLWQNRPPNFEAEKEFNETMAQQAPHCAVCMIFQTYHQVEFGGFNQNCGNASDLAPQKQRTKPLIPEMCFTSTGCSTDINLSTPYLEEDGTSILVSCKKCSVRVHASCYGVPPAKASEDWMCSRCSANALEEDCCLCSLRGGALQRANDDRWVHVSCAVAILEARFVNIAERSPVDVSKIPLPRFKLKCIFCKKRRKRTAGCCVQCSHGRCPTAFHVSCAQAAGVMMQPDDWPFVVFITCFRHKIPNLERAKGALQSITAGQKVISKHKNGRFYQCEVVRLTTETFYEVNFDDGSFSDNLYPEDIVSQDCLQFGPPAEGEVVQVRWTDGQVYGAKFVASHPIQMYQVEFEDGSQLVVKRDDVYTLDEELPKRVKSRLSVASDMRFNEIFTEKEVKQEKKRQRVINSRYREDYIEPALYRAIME
For `Cc1ccc(NC(=O)NC(=O)N(C2CCCCC2)S(=O)(=O)c2ccccc2)cc1`, the Potency was 70.8 µM (active). `CCOc1ccc(OCC)c(Nc2nc3ccccc3n3nnnc23)c1` was tested, and the Potency was “inactive”. For `Cc1nc(SCC(=O)Nc2ccc(C(=O)O)cc2)n[nH]1`, the Potency was “inactive”. Compound `CCCOc1ccc(C2C(C(=O)c3ccc(C)o3)=C(O)C(=O)N2CCCn2ccnc2)cc1` (stereo not given) has an activity change, negative = inhibition of -17.6% [at 11.4 µM]. `S=c1nc2ccccc2c2nc(-c3cccnc3)[nH]n12` was tested, and the activity change, negative = inhibition was -17.6% [at 11.4 µM]. `Cc1ccccc1CNC(=O)c1cccc(NC(=O)c2nsc3ccccc23)c1` was tested, and the Potency was “inactive”. With `N#Cc1cc([N+](=O)[O-])ccc1Oc1cccc(/C=N/NC(=O)c2ccc(Cl)cc2)c1` the Potency was “inactive”. For `Cc1ccc(N(C)C(=O)C2CCN(S(=O)(=O)c3ccc4c(c3)CCCN4C(=O)C3CCC3)CC2)cc1`, the Potency was “inactive”. In the case of `Cc1nc(N2CCOCC2)c2c(C(=O)NCc3cccc(Cl)c3)c(C)oc2n1`, the Potency is reported as “inactive”. In the case of `Cc1ccc(OCC(O)CN2CCN(CC(O)COc3ccc(C)cc3Cl)CC2)c(Cl)c1` (stereo not given), the Potency is reported as “inactive”. `CC(=O)NC1CCN(CC(=O)Nc2nccs2)CC1` was tested, and the Potency was 31.6 µM (active). `Cc1ccc(C)c(N2CCN(C(=O)Cn3nc(C)c4sc5ccccc5c4c3=O)CC2)c1` was tested, and the Potency was 12.6 µM (active). `Cc1cc(/C=C2/SC(=O)N(CC(=O)N3CCCC3)C2=O)c(C)n1C` was tested, and the Potency was “inactive”. With `CCCCNC(=O)Cn1c(SCc2cccc(Cl)c2)nc2ccncc21` the Potency was “inactive”. For `COc1c(Cl)cc(C(=O)N(Cc2ccccc2F)C2CCS(=O)(=O)C2)cc1Cl` (stereo not given), the Potency was “inactive”. With `O=C(CNCCC1=CCCCC1)Nc1ccccc1N1CCCCCC1` the Potency was 56.2 µM (active). For `Cc1cc(C)cc(NC(=O)CCN2C(=O)c3ccccc3C2=O)c1`, the Potency was “inactive”. With `Cc1cc(C)cc(NC(c2nnc(-c3cccc(F)c3)o2)c2ccc(F)cc2Cl)c1` (stereo not given) the Potency was “inactive”. With `CCc1ccc(-c2cc(C(=O)NN3CCN(C)CC3)c3ccccc3n2)cc1` the Potency was “inactive”. For `CC(=O)Nc1cccc(NC(=O)CSc2nccn2Cc2ccc3c(c2)OCO3)c1`, the Potency was “inactive”. For `O=C(Cn1nc(Cc2cccnc2)c2ccccc2c1=O)N1CCN(c2ccccc2F)CC1`, the Potency was “inactive”. With `CC(Sc1nnnn1C1CCCCC1)C(=O)O` (stereo not given) the Potency was 11.2 µM (active). `C/C(=N/NC(=O)CC(=O)N/N=C(\C)c1ccc([N+](=O)[O-])cc1)c1ccc([N+](=O)[O-])cc1` was tested, and the Potency was “inactive”. For `Cc1ccc(Cl)cc1N1CCN(C(=O)c2cnc3c(-c4ccc(F)cc4)c(C)nn3c2C)CC1`, the Potency was “inactive”. With `CC(Cc1cccs1)N(Cc1ccc(Cl)cc1)C(=O)c1ccncc1` (stereo not given) the Potency was “inactive”. `Cc1nc(COc2cccc(Cl)c2)sc1C(=O)/C=C/N(C)C` was tested, and the Potency was “inactive”. With `Clc1cccc(Cl)c1OCCOCCNCc1ccccc1` the Potency was 20 µM (active). In the case of `O=C(CNCc1ccco1)Nc1cc(S(=O)(=O)N2CCOCC2)ccc1N1CCCC1`, the Potency is reported as 79.4 µM (active). `CC(C)(C)OC(=O)C1=C(CO)CS[C@@H]2[C@H](NC(=O)Cc3ccccc3)C(=O)N12` was tested, and the Potency was “inactive”. With `O=C(NCCSc1ccccc1)c1ccco1` the Potency was “inactive”. For `COC(=O)CC1=NN(c2ccccc2)C(=O)C1`, the Potency was “inactive”. In the case of `Cn1cnnc1SCC(=O)Nc1ccc(N2CCOCC2)cc1`, the Potency is reported as “inactive”. `Cc1ccccc1Nc1nc(N)nc(CSc2ccccc2)n1` was tested, and the Potency was “inactive”. With `O=C(CN1C(=O)COc2ccc(S(=O)(=O)N3CCCCCC3)cc21)N1CCN(c2cccc(C(F)(F)F)c2)CC1` the Potency was “inactive”. For `COC(=O)c1ccc(NC(=O)CCc2c(C)nn(-c3ccc(N4CCCC4)nn3)c2C)cc1`, the Potency was “inactive”. In the case of `Cc1nc(SCC(=O)N2CCN(c3ccccc3)CC2)[nH]c(=O)c1C`, the Potency is reported as “inactive”. `O=C(O)C1OC(C(=O)O)C2C1C(F)(F)C2(F)F` (stereo not given) was tested, and the Potency was 28.2 µM (active). `COc1ccc(NC(=O)c2ccc3nc(CCc4ccccc4)oc3c2)c(OC)c1` was tested, and the Potency was “inactive”. In the case of `CCOc1ccc(CNC(=O)Cn2cc3c(n2)-c2c(oc(C(=O)N4CCCC4)c2C)CC3)cc1`, the Potency is reported as “inactive”. With `COc1ccc(S(=O)(=O)NCC(c2ccco2)N2CCOCC2)cc1` (stereo not given) the Potency was “inactive”. In the case of `COc1ccc(CCNC(=O)CCCn2c(=O)c3ccccc3n(Cc3ccc(C)cc3)c2=O)cc1OC`, the Potency is reported as “inactive”. For `CCOc1ccc(NC(=O)C2CCN(S(=O)(=O)c3cc(-c4noc(C)n4)ccc3C)CC2)cc1`, the Potency was “inactive”. In the case of `Oc1c(C(c2ccc(F)cc2)N2CCN(Cc3ccccc3)CC2)sc2nc(-c3ccco3)nn12` (stereo not given), the Potency is reported as “inactive”. In the case of `COc1ccc(C2=NC3(CCCCC3)N(CC(=O)Nc3ccc(C(C)C)cc3)C2=O)cc1`, the Potency is reported as “inactive”. With `CCCNC(=O)CCC(=O)N1Cc2ccccc2Oc2ncccc21` the Potency was “inactive”. With `O=C1Nc2cc(C(=O)N3CCN(c4ccc(F)cc4)CC3)ccc2NC1CSCc1cccc(F)c1` (stereo not given) the Potency was 20 µM (active). For `Cc1cc(C)cc(C(=O)N2CCN=C2SCc2ccc([N+](=O)[O-])cc2)c1`, the Potency was “inactive”. With `Fc1ccc(Nc2nc(SCc3ccccc3Cl)nc3ccccc23)cc1` the Potency was “inactive”. `Cc1ccc(Cl)cc1NC(=O)C(C)n1nnc2sc(-c3ccccc3)cc2c1=O` (stereo not given) was tested, and the Potency was 50.1 µM (active). With `O=C(Nc1ccc2c(c1)OCO2)c1cc(-c2cccc(Cl)c2)on1` the Potency was “inactive”. With `CCOC(=O)NN1C(=O)c2ccccc2NC1c1cccc(O)c1` (stereo not given) the Potency was “inactive”. `COc1cc(/C=C/C(=O)OCC(=O)NC(=O)NCc2ccccc2)ccc1OCC#N` was tested, and the Potency was “inactive”. For `OC(c1ccccc1)C(CN1CCOCC1)c1ccccc1` (stereo not given), the Potency was “inactive”. In the case of `COc1ccc(-c2cc(=O)oc3cc(OC(C)C(=O)Nc4ccc(CN5CCOCC5)cc4)ccc23)cc1` (stereo not given), the Potency is reported as “inactive”. `COc1ccc(C(=O)COC(=O)c2ccc3ccccc3n2)cc1` was tested, and the Potency was “inactive”. `Oc1ccccc1CN1CCN(C(c2ccccc2)c2ccccc2)CC1` was tested, and the Potency was 56.2 µM (active). `C=CCCC(=O)Nc1nc(C)c(-c2csc(Nc3ccc(Cl)cc3)n2)s1` was tested, and the Potency was 63.1 µM (active). `CC(=O)c1cccc(NC(=O)C2COc3ccccc3O2)c1` (stereo not given) was tested, and the Potency was “inactive”. `CN(C)CCOc1cccc(Br)c1` was tested, and the Potency was 3.55 µM (active). `Cc1ccccc1Nc1c([N+](=O)[O-])ccc2nonc12` was tested, and the Potency was “inactive”. For `Cc1ccc(N2CC(NC(=O)Cc3cccs3)CC2=O)cc1` (stereo not given), the Potency was “inactive”. `CCOc1ccccc1C(=O)NC1(C(F)(F)F)C(=O)Nc2c1c(=O)[nH]c(=O)n2-c1ccc(F)cc1` (stereo not given) was tested, and the Potency was “inactive”. For `O=c1cc2nc(-c3ccccc3)nc(SCCOc3ccc(Cl)cc3)n2[nH]1`, the Potency was 56.2 µM (active). With `CC(C)n1c(-c2cccs2)nc2ccccc21` the Potency was “inactive”. `COc1ccc(NC(=O)C2CCN(c3ccc(Sc4ccc(C)cc4)nn3)CC2)c(OC)c1` was tested, and the Potency was “inactive”. In the case of `COc1cc(NS(=O)(=O)c2ccc(NC(=S)NC(=O)c3ccccc3)cc2)nc(OC)n1`, the Potency is reported as “inactive”. For `O=C1/C(=C/c2ccc(F)cc2)SC(=S)N1CCCC(=O)N1CCCCC1CCO` (stereo not given), the Potency was 44.7 µM (active). `Cc1ccccc1CN1CCC(CNC(=O)c2c(C)oc3ncnc(N4CCCCC4)c23)CC1` was tested, and the Potency was “inactive”. For `Cc1ccc(CNC(=O)CCC(=O)N2Cc3ccccc3Oc3ncccc32)cc1`, the Potency was “inactive”. With `CCCCCCCCCOC1OC(CO)C(O)C(O)C1NC(C)=O` (stereo not given) the Potency was “inactive”. With `CC1(C)C2CCC1(C)C(OC(=O)c1ccc(O)cc1)C2` (stereo not given) the Potency was “inactive”. For `COc1ccc(C2/C=C\CN(Cc3ccco3)C(C)C(=O)N2Cc2ccc(F)cc2)cc1` (stereo not given), the Potency was “inactive”. For `Cc1ccc(CC2CC(=O)N(c3ccc4c(c3)OCCO4)C2=O)cc1` (stereo not given), the Potency was “inactive”. In the case of `Cc1cc(C)c(NC(=O)CCc2c(C)nc3c(c(C)nn3C(C)(C)C)c2C)c(C)c1`, the Potency is reported as “inactive”. `CC1CCN(c2ccc(C(=O)Nc3nnc(C4CC4)s3)cc2[N+](=O)[O-])CC1` was tested, and the Potency was “inactive”. For `COc1ccc(CCNc2ncnc3c2cnn3-c2ccc(C)cc2)cc1`, the Potency was “inactive”. For `C=CS(=O)c1sc(Cl)c(N2CCOCC2)c1[N+](=O)[O-]` (stereo not given), the Potency was 50.1 µM (active). `COCCNC(=O)c1ccc2c(c1)N=C(C)c1cc(C)ccc1S2` was tested, and the Potency was “inactive”. For `CCOC(=O)C1CCN(C(=O)CSc2c3c(nc4ccc(Cl)cc24)CCCC3)CC1`, the Potency was “inactive”. With `COc1cc(NC(=O)CSc2nc3nc(C)c(Cc4ccc(C)cc4)c(C)n3n2)cc(OC)c1OC` the Potency was “inactive”. In the case of `Cc1ccc(NC(=O)CNCc2ccccn2)cc1S(=O)(=O)N(C)C`, the Potency is reported as 56.2 µM (active). With `COC(=O)c1cccc(NC(=O)c2cccc(N3C(=O)CCC3=O)c2)c1` the Potency was “inactive”. With `CC(=O)c1c(C)[nH]c(=S)c(C#N)c1-c1ccc(F)cc1` the Potency was 5.62 µM (active). `COc1ccc(-c2nc(CN3CCN(c4ncccn4)CC3)c(C)o2)cc1C` was tested, and the Potency was “inactive”. `CCOc1ccc(Nc2nc3c(S(=O)(=O)c4cccc(Cl)c4)nnn3c3ccsc23)cc1` was tested, and the Potency was “inactive”. For `COc1ccc(CNc2nc(-c3ccc(Cl)cc3)nn2C(=O)c2ccccc2)cc1`, the Potency was “inactive”. In the case of `COc1cc(C2C3=C(CCCC3=O)OC3=C2C(=O)CCC3)ccc1OCC(=O)Nc1ccccc1`, the Potency is reported as “inactive”. `CCN1/C(=C\c2ccc3ccccc3[n+]2CC)Sc2cc(C)ccc21` was tested, and the Potency was 20 µM (active). With `COc1ccc(CCNS(=O)(=O)c2cccc3cccnc23)cc1OC` the Potency was “inactive”. `CC1C(=O)N(Cc2ccccc2)c2ccccc2N1C(=O)c1ccccc1` (stereo not given) was tested, and the Potency was “inactive”. In the case of `COc1ccc(-c2nc(C)c(CCNC(=O)c3ccc(C(F)(F)F)cc3)s2)cc1OC`, the Potency is reported as “inactive”. For `Cc1ccccc1N/N=C/c1ccc(N2CCOCC2)cc1`, the Potency was 50.1 µM (active). In the case of `Cc1cc2c(cc1S(=O)(=O)CCC(=O)Nc1ccc(OC(F)(F)F)cc1)OCC(=O)N2`, the Potency is reported as “inactive”. In the case of `Oc1cccc(/C=N/Nc2ccc(Cl)nn2)c1O`, the Potency is reported as 63.1 µM (active). `CCCOc1ccccc1-c1nc(SCCC(=O)O)n[nH]1` was tested, and the Potency was “inactive”.
Note: nearly all actives have a fitted effect of over 50% in size.
Potency is the fitted concentration of half-maximal effect.
